Among the data in article PMC7862700, “An all-to-all approach to the identification of sequence-specific readers for epigenetic DNA modifications on cytosine” are binding signal values, retold here.

Holding throughout (assay): DAPPL (digital affinity profiling via proximity ligation, sequencing); 10 mM Tris-HCl pH 7.5, 50 mM NaCl, 1 mM DTT, 4% glycerol, room temperature, 30 min; GST-TFs on glutathione beads, 16-mer random dsDNA library, 0.1% formaldehyde crosslink after washing; high values mean tight binding
The target in one test is T1, FLI1 (Homo sapiens, UniProt Q01543 1-452).
T1 sequence: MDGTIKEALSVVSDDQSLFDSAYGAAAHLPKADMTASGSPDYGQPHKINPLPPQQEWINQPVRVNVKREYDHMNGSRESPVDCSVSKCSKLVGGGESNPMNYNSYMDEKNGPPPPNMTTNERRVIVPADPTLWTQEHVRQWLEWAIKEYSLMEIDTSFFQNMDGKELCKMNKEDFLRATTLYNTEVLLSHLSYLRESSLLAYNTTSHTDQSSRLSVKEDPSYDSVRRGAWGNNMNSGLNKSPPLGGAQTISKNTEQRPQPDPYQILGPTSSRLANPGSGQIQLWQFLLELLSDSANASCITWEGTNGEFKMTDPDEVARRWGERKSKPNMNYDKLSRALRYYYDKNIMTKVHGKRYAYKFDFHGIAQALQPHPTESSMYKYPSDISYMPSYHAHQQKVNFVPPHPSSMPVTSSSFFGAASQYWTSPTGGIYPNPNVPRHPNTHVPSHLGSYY
The settings on record: protein: recombinant; tags: N-terminal GST; dsDNA, one strand shown. An outline of the steps:
(§1)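 Beads coated with glutathione captured GST-fused human transcription factors that had been expressed in yeast, and the factors were then given DNA barcodes and pooled with a tag-only sample. The pools were incubated with 200 nmole of a random double-stranded 16-mer DNA library in Tris/NaCl/DTT/glycerol buffer for 30 min at room temperature, washed, crosslinked with 0.1% formaldehyde and proximity-ligated with BsaI/T4 ligase at 37 °C for 1 h. PCR amplification and Illumina NextSeq500 sequencing came last. Binding signal is each hexamer's read frequency for a factor divided by its frequency for the tag-only sample.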

A further test concerns the target T2, ELK1 (Homo sapiens, UniProt P19419 1-428).
T2 sequence: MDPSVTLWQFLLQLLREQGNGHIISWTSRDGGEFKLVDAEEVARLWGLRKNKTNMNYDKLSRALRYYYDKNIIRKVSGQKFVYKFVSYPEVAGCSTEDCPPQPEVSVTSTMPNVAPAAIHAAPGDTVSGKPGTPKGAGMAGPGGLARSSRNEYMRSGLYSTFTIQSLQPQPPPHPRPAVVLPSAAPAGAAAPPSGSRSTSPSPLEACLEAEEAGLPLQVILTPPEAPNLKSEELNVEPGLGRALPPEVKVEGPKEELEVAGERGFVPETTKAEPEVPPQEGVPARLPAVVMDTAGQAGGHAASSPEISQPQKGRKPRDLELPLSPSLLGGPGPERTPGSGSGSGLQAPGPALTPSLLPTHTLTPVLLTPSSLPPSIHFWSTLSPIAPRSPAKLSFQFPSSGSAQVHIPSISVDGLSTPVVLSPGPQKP
Particulars: protein: recombinant; tags: N-terminal GST; dsDNA, one strand shown. An outline of the steps:
as §1

The next test has as its target T3, GABPA (Homo sapiens, UniProt Q06546 1-454).
T3 sequence: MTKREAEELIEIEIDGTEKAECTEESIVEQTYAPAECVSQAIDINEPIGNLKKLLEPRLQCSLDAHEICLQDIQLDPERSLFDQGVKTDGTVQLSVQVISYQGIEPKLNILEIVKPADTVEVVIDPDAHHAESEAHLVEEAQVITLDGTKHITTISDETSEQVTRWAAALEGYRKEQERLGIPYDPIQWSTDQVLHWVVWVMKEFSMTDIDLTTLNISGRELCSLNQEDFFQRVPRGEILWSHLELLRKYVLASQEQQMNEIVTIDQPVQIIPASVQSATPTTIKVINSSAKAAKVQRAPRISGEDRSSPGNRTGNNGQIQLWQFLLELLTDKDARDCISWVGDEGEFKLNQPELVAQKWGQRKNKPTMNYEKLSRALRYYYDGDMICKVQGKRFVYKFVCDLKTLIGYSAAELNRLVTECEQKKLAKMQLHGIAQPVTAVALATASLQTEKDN
Particulars: protein: recombinant; tags: N-terminal GST; dsDNA, one strand shown. An outline of the steps: as §1

In another test the target is T4, ERG (Homo sapiens, UniProt P11308 1-479).
T4 sequence: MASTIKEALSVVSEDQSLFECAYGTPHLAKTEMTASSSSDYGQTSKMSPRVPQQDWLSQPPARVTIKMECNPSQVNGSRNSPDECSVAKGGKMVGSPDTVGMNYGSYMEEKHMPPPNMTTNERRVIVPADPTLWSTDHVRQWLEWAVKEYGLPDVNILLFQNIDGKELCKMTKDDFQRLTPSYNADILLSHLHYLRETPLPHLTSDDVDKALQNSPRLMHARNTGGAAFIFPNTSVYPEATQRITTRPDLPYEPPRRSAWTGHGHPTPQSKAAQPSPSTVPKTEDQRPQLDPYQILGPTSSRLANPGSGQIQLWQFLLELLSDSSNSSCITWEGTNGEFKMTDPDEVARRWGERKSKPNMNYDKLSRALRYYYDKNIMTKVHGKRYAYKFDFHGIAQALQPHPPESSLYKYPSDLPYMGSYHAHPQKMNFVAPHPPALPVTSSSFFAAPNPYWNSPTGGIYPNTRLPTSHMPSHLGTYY
Particulars: protein: recombinant; tags: N-terminal GST; dsDNA, one strand shown. An outline of the steps:
as §1

Another test concerns the target ELF1 (Homo sapiens, UniProt P32519 1-619). Particulars: protein: recombinant; tags: N-terminal GST; dsDNA, one strand shown. An outline of the steps: as §1
The target in the next test is SPI1 (Homo sapiens, UniProt P17947 1-270). Particulars: protein: recombinant; tags: N-terminal GST; dsDNA, one strand shown. An outline of the steps:
as §1

A further test addresses SPIB (Homo sapiens, UniProt Q01892 1-262). The settings on record: protein: recombinant; tags: N-terminal GST; dsDNA, one strand shown. An outline of the steps: as §1
The target in a further test is T5, ELK3 (Homo sapiens, UniProt P41970 1-407).
T5 sequence: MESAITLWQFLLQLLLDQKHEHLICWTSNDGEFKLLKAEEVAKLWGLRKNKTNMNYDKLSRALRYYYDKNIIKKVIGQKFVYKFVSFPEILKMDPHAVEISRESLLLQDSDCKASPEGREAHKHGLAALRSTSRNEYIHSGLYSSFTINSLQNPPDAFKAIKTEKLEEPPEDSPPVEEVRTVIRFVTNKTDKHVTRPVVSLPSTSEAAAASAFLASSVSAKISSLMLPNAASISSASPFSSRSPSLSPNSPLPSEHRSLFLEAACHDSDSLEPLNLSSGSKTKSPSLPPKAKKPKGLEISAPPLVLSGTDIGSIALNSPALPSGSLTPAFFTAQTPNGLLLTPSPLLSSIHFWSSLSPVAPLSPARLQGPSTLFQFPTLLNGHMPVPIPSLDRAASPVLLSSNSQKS
The settings on record: protein: recombinant; tags: N-terminal GST; dsDNA, one strand shown. An outline of the steps: as §1

Another test has as its target T6, FEV (Homo sapiens, UniProt Q99581 1-238).
T6 sequence: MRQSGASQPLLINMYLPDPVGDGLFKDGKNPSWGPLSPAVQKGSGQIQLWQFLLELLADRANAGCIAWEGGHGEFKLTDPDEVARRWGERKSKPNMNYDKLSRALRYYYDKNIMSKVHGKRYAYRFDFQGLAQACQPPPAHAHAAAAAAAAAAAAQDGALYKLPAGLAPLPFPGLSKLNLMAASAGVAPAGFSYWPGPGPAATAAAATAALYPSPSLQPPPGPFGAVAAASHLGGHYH
Particulars: protein: recombinant; tags: N-terminal GST; dsDNA, one strand shown. An outline of the steps: as §1

Another test deals with ETV5 (Homo sapiens, UniProt P41161 1-510). Particulars: protein: recombinant; tags: N-terminal GST; dsDNA, one strand shown. An outline of the steps: as §1
Sequence of ETV5 (P41161 whole entry): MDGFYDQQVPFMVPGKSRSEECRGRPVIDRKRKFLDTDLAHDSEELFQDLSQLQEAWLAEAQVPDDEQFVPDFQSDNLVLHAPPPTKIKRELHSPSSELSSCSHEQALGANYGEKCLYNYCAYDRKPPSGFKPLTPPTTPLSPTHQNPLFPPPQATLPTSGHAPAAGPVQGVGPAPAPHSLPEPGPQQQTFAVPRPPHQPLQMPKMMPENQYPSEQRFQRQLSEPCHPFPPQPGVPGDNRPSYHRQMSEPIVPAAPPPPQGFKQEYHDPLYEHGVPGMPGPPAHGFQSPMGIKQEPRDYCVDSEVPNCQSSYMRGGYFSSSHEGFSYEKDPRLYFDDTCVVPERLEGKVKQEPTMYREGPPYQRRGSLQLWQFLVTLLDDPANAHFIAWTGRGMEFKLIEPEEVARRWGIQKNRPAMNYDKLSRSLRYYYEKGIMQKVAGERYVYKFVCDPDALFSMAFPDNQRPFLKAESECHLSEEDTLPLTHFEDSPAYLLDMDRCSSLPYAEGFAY
The target of another test is HSF1 (Homo sapiens, UniProt Q00613 1-529). Particulars: protein: recombinant; tags: N-terminal GST; chain copies: 3; dsDNA, one strand shown. An outline of the steps:
as §1

Another test deals with T7, SPIC (Homo sapiens, UniProt Q8N5J4 1-248).
T7 sequence: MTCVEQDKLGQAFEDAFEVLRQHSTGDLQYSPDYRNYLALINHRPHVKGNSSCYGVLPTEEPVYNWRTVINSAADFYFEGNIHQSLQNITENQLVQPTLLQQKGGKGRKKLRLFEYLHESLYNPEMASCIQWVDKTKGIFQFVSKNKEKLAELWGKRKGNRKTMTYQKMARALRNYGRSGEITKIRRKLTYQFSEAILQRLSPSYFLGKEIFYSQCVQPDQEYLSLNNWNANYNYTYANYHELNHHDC
The settings on record: protein: recombinant; tags: N-terminal GST; dsDNA, one strand shown. An outline of the steps:
as §1

Another test concerns the target ELF4 (Homo sapiens, UniProt Q99607 1-663). The settings on record: protein: recombinant; tags: N-terminal GST; dsDNA, one strand shown. An outline of the steps: as §1
The next test concerns the target T8, ELK4 (Homo sapiens, UniProt P28324-2 1-405).
T8 sequence: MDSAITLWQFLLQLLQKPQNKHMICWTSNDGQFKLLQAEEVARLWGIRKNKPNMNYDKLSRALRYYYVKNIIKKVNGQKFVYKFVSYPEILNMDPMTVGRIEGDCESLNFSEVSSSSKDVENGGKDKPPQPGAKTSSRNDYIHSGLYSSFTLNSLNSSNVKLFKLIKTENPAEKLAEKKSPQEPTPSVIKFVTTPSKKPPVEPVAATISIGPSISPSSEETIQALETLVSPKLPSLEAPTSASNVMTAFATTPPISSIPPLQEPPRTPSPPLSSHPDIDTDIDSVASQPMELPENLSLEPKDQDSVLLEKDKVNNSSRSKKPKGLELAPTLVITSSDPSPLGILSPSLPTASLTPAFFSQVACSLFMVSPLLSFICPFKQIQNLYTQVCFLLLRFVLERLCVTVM
Particulars: protein: recombinant; tags: N-terminal GST; dsDNA, one strand shown. An outline of the steps:
as §1

A further test concerns the target T9, ELF3 (Homo sapiens, UniProt P78545 1-371).
T9 sequence: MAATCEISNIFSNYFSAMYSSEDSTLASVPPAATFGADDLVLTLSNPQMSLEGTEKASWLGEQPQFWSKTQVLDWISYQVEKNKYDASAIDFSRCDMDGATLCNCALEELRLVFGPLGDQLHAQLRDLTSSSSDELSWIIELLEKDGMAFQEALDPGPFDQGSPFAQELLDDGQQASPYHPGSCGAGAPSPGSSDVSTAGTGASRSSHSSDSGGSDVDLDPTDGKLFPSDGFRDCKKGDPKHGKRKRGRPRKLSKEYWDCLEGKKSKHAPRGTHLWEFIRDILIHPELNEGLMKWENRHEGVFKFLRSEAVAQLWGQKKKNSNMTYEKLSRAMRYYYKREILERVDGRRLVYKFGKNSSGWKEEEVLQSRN
The settings on record: protein: recombinant; tags: N-terminal GST; dsDNA, one strand shown. An outline of the steps:
as §1

Sequence of SPIB (Q01892 whole entry): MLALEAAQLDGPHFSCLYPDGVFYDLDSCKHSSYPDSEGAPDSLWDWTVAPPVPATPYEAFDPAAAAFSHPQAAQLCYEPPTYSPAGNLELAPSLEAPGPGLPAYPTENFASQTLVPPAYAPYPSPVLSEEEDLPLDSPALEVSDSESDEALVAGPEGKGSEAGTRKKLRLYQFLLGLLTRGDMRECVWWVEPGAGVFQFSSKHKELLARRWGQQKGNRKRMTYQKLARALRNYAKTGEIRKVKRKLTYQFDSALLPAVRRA
Sequence of ELF4 (Q99607 whole entry): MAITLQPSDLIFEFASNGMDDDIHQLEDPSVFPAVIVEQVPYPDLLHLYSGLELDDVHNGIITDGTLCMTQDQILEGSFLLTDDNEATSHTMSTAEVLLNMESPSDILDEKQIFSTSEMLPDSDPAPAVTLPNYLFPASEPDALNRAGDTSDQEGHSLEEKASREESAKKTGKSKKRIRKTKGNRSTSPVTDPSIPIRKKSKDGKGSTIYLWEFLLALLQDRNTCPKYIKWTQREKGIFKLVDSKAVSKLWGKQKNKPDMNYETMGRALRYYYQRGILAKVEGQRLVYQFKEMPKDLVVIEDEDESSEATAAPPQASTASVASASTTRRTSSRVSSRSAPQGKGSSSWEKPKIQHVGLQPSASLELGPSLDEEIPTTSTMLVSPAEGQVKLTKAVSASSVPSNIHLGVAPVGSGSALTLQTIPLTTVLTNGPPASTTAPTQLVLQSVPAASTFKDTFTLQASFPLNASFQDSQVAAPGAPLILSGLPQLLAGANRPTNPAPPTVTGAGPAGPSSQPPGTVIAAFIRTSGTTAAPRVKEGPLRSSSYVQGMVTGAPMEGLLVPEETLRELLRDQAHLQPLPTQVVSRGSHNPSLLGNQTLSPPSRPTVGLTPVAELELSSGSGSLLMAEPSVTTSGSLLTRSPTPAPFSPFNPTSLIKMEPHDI
Sequence of HSF1 (Q00613 whole entry): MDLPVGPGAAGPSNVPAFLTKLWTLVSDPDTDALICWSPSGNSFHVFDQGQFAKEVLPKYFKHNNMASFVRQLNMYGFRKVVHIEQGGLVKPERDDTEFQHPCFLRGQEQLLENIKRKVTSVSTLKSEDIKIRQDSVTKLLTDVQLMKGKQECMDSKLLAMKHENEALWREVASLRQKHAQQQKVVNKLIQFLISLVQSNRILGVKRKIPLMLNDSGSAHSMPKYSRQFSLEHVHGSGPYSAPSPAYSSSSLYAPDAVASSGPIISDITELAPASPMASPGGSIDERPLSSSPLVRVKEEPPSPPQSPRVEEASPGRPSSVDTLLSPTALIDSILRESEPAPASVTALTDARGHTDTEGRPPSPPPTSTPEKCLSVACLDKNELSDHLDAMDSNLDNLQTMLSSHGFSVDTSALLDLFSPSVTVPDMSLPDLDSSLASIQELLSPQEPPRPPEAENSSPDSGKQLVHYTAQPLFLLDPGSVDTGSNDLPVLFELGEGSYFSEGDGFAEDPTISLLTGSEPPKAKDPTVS
Sequence of ELF1 (P32519 whole entry): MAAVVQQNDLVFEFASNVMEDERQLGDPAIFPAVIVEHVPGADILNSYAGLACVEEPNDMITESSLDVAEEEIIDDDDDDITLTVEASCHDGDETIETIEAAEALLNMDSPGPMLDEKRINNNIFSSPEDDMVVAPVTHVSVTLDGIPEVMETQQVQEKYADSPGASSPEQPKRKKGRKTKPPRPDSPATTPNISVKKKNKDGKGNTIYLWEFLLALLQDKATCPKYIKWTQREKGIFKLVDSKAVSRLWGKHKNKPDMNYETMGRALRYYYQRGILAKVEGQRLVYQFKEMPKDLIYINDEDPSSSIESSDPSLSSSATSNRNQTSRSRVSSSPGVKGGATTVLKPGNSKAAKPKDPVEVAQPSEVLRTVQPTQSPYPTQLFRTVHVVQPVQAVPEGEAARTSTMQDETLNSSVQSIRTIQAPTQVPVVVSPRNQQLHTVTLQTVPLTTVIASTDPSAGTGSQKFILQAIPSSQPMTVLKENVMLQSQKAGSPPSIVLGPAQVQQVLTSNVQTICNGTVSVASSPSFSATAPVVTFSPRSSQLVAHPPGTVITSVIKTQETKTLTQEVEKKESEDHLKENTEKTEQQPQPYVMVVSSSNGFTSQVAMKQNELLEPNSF

As to AACCCA, the binding signal with FLI1 is 1.05 fold enrichment (6-mer frequency, TF over GST control); in the test with ELK1, 1.03 fold enrichment (6-mer frequency, TF over GST control); in the test with GABPA, 1.02 fold enrichment (6-mer frequency, TF over GST control); in the test with ERG, 1.06 fold enrichment (6-mer frequency, TF over GST control); in the test with ELF1 it was 1.06 fold enrichment (6-mer frequency, TF over GST control); with SPI1, 1 fold enrichment (6-mer frequency, TF over GST control). In addition, the binding signal with SPIB was 1 fold enrichment (6-mer frequency, TF over GST control); in the test with ELK3, 1.1 fold enrichment (6-mer frequency, TF over GST control); with FEV, 1.03 fold enrichment (6-mer frequency, TF over GST control); with ETV5 it was 1.05 fold enrichment (6-mer frequency, TF over GST control); in the test with HSF1, 1 fold enrichment (6-mer frequency, TF over GST control); with SPIC, 1.1 fold enrichment (6-mer frequency, TF over GST control). For the same sequence, the binding signal with ELF4 is 1.1 fold enrichment (6-mer frequency, TF over GST control); with ELK4, 1.08 fold enrichment (6-mer frequency, TF over GST control); in the test with ELF3 it was 1.04 fold enrichment (6-mer frequency, TF over GST control).
